The list is not random: actives were taken first. Their share in the collection is about 2.2%.
IEC-6 cytotox: cytotoxicity in IEC-6 intestinal epithelial cells, primary screen, cytotoxicity control for KLF5 inhibitor project, cell-based, luminescence; IEC-6 cytotoxicity, luminescence viability; inhibition, % at 5 µM; 290,000 tested, 0.78% active; in the data active = inhibition above about 22%;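 also: 0% = plate median of test compound wells and 100% = cytotoxic reference compound wells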
APP 5UTR inh: inhibitors of APP translation via 5'UTR reporter, primary screen, APP 5'UTR luciferase, SH-SY5Y cells. SH-SY5Y APP 5'UTR-luciferase reporter, luminescence. inhibition, % at 2 µM. 190,000 tested, 0.82% active;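 active = inhibition above a set limit, derived from the sample mean plus 3 SD, cut at about 45% in these data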
Ba/F3 V617F tox: reduced viability of JAK2V617F-dependent Ba/F3 cells, primary screen, JAK2V617F inhibitor project, cell-based, Ba/F3 EpoR-JAK2V617F, luminescence; 220,000 tested, 1.1% active; ATP luminescence; inhibition, % at 5.6 µM;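 active = inhibition above the campaign mean plus 3 SD over all tested compounds, cut at about 24% in these data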;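 also: cytokine-independent growth of Ba/F3 cells driven by EpoR plus mutant JAK2; 0% = DMSO-treated cells and 100% = JAK inhibitor I control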
BaF3 parental: parental Ba/F3 cell viability inhibition, counter-screen for JAK2V617F inhibitor project, murine pro-B, CellTiter-Glo luminescence | CellTiter-Glo ATP luminescence | inhibition, % at 5.6 µM | 220,000 tested, 1.1% active;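 active = inhibition above a per-campaign cutoff, the mean inhibition of all tested compounds plus 3 SD, cut at about 27% in these data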;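 also: 0% = DMSO wells and 100% = JAK Inhibitor I control wells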
aSyn 5UTR inh: MLPCN primary screen, SNCA 5' untranslated region. alpha-synuclein 5'UTR reporter, inhibitor activity. inhibition, % (tested at 7.5 µM). 300,000 tested, 0.82% active; in the data active = inhibition above about 60%;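 also: H4 neuroglioblastoma cells stably carrying SNCA 5'UTR luciferase fusion; 0% = DMSO wells and 100% = positive control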
KLF5 inh: KLF5 expression inhibitors, primary screen, DLD-1 cells, luminescence. DLD-1 KLF5 promoter-luciferase reporter. inhibition, % at 5 µM. 290,000 tested, 0.23% active. AID 1700, 2009;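 active = inhibition above a per-plate limit of that plate's mean compound inhibition plus 3 SD, cut at about 60% in these data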;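 also: 0% = DMSO wells and 100% = LY294002 at 200 µM; higher means less KLF5 promoter-driven luciferase light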
Numbers without * were called inactive; nt = no result shown.

SMILES	IEC-6 cytotox	APP 5UTR inh	Ba/F3 V617F tox	BaF3 parental	aSyn 5UTR inh	KLF5 inh
N#Cc1c(NC(=O)c2cccnc2)sc2c1CCC2	18.6	-0.5	41.3*	42.0*	-149.8	23.9
Cc1cc(=O)[nH]c(SCC(=O)N2CCCc3ccccc32)n1	1.0	65.3*	-0.2	5.8	-17.4	3.5
CC(=O)NC(Cc1cccc(C)c1)C(=O)NC1CCN(C(=O)NCc2ccccc2)CC1 (centres undefined)	4.1	nt	nt	nt	13.4	-5.6
Cc1ccc(NC2=C(N3CCCCC3)C(=O)c3ccccc3C2=O)cc1	-0.9	-25.1	96.0*	97.7*	-44.5	16.9
CCOC(=O)CC1C(=O)NCCN1S(=O)(=O)c1cccc(C(F)(F)F)c1 (centres undefined)	-3.6	nt	nt	nt	6.5	-10.0
Cc1cc(F)ccc1NC(=O)c1cc(S(=O)(=O)N2CCc3ccccc32)cn1C	3.7	nt	nt	nt	1.4	-16.1
CSc1ncccc1C(=O)N1CCN(S(=O)(=O)c2ccccc2)CC1	-4.0	nt	nt	nt	15.4	-3.1
COC(=O)[C@]1(CC(C)C)N[C@H](c2ccc(-c3ccc(Cl)c(Cl)c3)cc2)[C@@H]2C(=O)N(C)C(=O)[C@@H]21	nt	nt	nt	nt	32.8	nt
C/C(=N\NC(=O)c1ccccn1)c1ccc(Cl)cc1	3.2	nt	-2.9	1.5	-45.0	-125.8
CCn1c(C)c2c(C)nnc(C)c2c1C	0.3	-11.1	4.9	8.9	-0.5	-7.1
N#CC1(NC(=O)COC(=O)Cn2[nH]c(=O)c3ccccc3c2=O)CCCCC1	nt	nt	nt	nt	7.4	nt
CC(=O)Oc1ccccc1/C=C/c1nc2ccccc2c(=O)o1	-2.1	nt	nt	nt	65.6*	52.1
CC(C)(C)NC(=O)C(=O)NCc1ccccn1	-2.2	-7.6	-1.3	1.7	-26.6	-17.7
O=C1CC(c2cc(F)ccc2F)c2cc3c(cc2N1)CCC3 (centres undefined)	17.1	83.5*	2.9	1.6	25.2	-21.2
CCCN1CCC(=NNc2ccc(S(=O)(=O)N3CCOCC3)cc2[N+](=O)[O-])CC1	-1.3	88.1*	1.7	7.7	64.1*	-24.0
NS(=O)(=O)c1ccc(CNC(=O)/C=C/c2ccco2)cc1	2.2	nt	92.8*	56.1*	-14.8	0.3
COCCN=c1scc(C)n1/N=C/C1CC2C=CC1C2 (centres undefined)	2.2	1.8	3.2	2.4	-5.5	-26.6
Cc1ccc(NC(=O)CN2C(=O)C3C4C=CC(C4)C3C2=O)cc1S(=O)(=O)N(C)C (centres undefined)	1.8	54.9*	-0.7	2.5	17.7	40.2
CCC(C)(C)c1ccc(OCCCC[n+]2ccccc2)c(C(C)(C)CC)c1	6.5	-7.3	100.2*	85.4*	20.3	13.0
COc1cc(C(=O)Nc2ccc3c(c2)CCN3C(C)=O)cc(OC)c1OC	40.1*	81.0*	78.2*	79.2*	96.9*	27.9
Cc1cc(N2CCN(C)CC2)ccc1NC(=O)c1c2c(nc3ccccc13)CCN(Cc1ccccc1)C2	2.7	12.5	10.0	6.7	91.6*	2.4
COc1ccc(CCNC(=O)c2ccc3nc(N4CCCCC4)sc3c2)cc1OC	4.6	nt	nt	nt	-130.9	-72.8
Cc1ccc(OCCNC(=O)Cc2ccc(S(=O)(=O)N3CCOCC3)s2)cc1	1.3	nt	nt	nt	-3.8	-15.6
Cc1cnc(NC(=O)COc2ccccc2Cl)s1	5.0	-100.3	-0.1	3.6	82.0*	-28.6
COc1ccc(CNC(=O)CN(C(=O)c2csnn2)c2cccc3ccccc23)cc1	10.1	nt	nt	nt	2.7	15.8
SMILES	IEC-6 cytotox	APP 5UTR inh	Ba/F3 V617F tox	BaF3 parental	aSyn 5UTR inh	KLF5 inh
C/C(=N\NC(=O)c1cccc2ccccc12)c1ccccn1	15.8	nt	nt	nt	59.7	50.0
Cn1cc([N+](=O)[O-])c(C(=O)Nc2ccc3nc(-c4ccccc4)[nH]c3c2)n1	-2.0	-56.8	-1.2	9.0	-36.4	-40.6
COc1ccc(CCNc2c(C)c(C)nc3ncnn23)cc1	18.7	4.7	50.5*	57.9*	-14.5	12.0
O=C(NC(Cc1ccccc1)C(=O)O)/C(=C\c1ccccc1F)NC(=O)c1ccccc1 (centres undefined)	-3.3	16.8	-2.2	2.9	9.5	-10.0
C[N+]1(CCCOC(=O)C2(c3ccccc3)CCCC2)CCOCC1	0.5	-5.2	5.8	58.0*	0.3	17.7
Oc1ccccc1-c1nnc(SCCN2CCOCC2)n1Cc1ccccc1	-1.1	37.4	94.2*	82.6*	80.7*	49.2
C/C(=N/NC(=O)c1cc(C2CC2)[nH]n1)c1cccs1	5.8	-119.7	1.7	1.9	84.3*	-45.6
Cc1ccccc1Cn1cc(NC(=O)c2noc(C(C)C)c2[N+](=O)[O-])cn1	-5.5	nt	nt	nt	106.1*	-28.3
COc1cc(C(=O)N/N=C/c2ccc(OC(=O)N3CCOCC3)cc2)cc(OC)c1OC	9.2	60.8*	0.9	3.6	7.1	-12.5
Oc1ccc2ccccc2c1N=Nc1ccccc1F	7.7	nt	-0.1	0.7	-12.6	6.0
CN(C)CCCNc1nc(-c2ccccc2)nc2ccccc12	4.4	nt	5.2	5.2	-7.9	-11.2
COc1ccc(Cl)cc1NC(=O)CN1CCN(Cc2ccccc2)CC1	-0.8	nt	nt	nt	15.2	-35.0
CCSc1ccc2cc(OC)ccc2[n+]1CC	-5.5	36.0	81.7*	87.8*	-14.7	-9.0
O=C(Cn1c(-c2ccccc2)c[n+]2ccsc12)c1ccc(Br)cc1	0.5	15.5	27.2*	40.5*	-21.9	-12.7
O=C(c1ccc([N+](=O)[O-])o1)N1CCc2ccccc2C1	-1.2	nt	-0.9	-1.1	-103.3	-25.7
COc1ccc(/C=N\NC(=O)c2cccc(F)c2)cc1COc1ccccc1	nt	nt	nt	nt	88.0*	nt
Cc1ccc(C#CC[N+](C)(C)CC#Cc2ccccc2)cc1	1.8	10.5	84.5*	68.2*	29.1	0.0
COc1cnc(-c2ccccn2)nc1Oc1ccccc1	0.1	8.3	-3.4	7.2	-47.5	-7.9
CSCC(=O)NC1CCCc2c1cnn2-c1cc(F)cc(F)c1 (centres undefined)	0.7	nt	nt	nt	-7.9	-11.8
C=CCn1ccc(O)c(Cc2ccc(Cl)cc2)c1=O	2.9	nt	nt	nt	5.5	-10.5
O=C(C[N+]1(CC#Cc2ccccc2)CCOCC1)c1ccc(Cl)cc1	8.6	-26.8	5.8	5.1	-14.9	0.6
Cc1cc(C)c(S(=O)(=O)Nc2cc(SCC(=O)O)c(O)c3ccccc23)cc1C	8.3	5.8	0.9	11.1	66.8*	-22.9
O=C(Nc1ccc(NC(=O)c2ccccc2Cl)nc1)c1ccncc1	0.7	-4.1	-1.0	89.7*	-14.7	-30.5
CCCN(Cc1cc2cc(OC)ccc2[nH]c1=O)C(=O)c1ccncc1	11.4	4.5	3.2	7.1	-29.2	4.9
Cc1cc(C(=O)COc2cccnc2[N+](=O)[O-])c(C)n1-c1ccccc1F	-7.1	nt	-2.4	-4.5	67.5*	-30.5

Screening data as filed in PubChem BioAssay.
